According to the supplement of paper PMC6555819:

Key:
Assay in all cases: PBM binding z-score (relative to random genomic background probes); higher = stronger binding; sequences stand for … in GC…GCGATTGACAGCGTAGAATGAAGG
[1] = tested on: FXR:RXRa (NR concentration 270 nM, RXRa partner concentration 90 nM)
How it was run: (§1)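 Binding buffer was PBS pH 7.4 with 2% milk, 0.02% Triton X-100, 1 mM DTT, 0.2 mg/mL BSA and 0.4 mg/ml salmon testes DNA. In it, ligand-free nuclear receptor dimers were incubated 1 h on custom Agilent 4×180K protein-binding microarrays carrying double-stranded probes. Antibodies against each partner (one per run) detected binding, and z-scores were calculated against random background probes after regression normalization of scanned fluorescence.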

[2] = tested on: LXRa:RXRa (NR concentration 270 nM, RXRa partner concentration 90 nM)
How it was run: as §1

[3] = tested on: LXRa homodimer (NR concentration 270 nM)
How it was run: as §1

[4] = tested on: LXRb:RXRa (NR concentration 270 nM, RXRa partner concentration 90 nM)
How it was run: as §1

[5] = tested on: LXRb homodimer (NR concentration 270 nM)
How it was run: as §1

[6] = tested on: PPARa:RXRa (NR concentration 270 nM, RXRa partner concentration 90 nM)
How it was run: as §1

[7] = tested on: PPARg:RXRa (NR concentration 180 nM, RXRa partner concentration 90 nM)
How it was run: as §1

[8] = tested on: PPARg:RXRa 270nM:90nM, anti-RXR (NR concentration 270 nM, RXRa partner concentration 90 nM)
How it was run: as §1

[9] = tested on: PPARg:RXRa 30nM:10nM, anti-RXR (NR concentration 30 nM, RXRa partner concentration 10 nM)
How it was run: as §1

[10] = tested on: PPARg:RXRa 90nM:30nM, anti-RXR (NR concentration 90 nM, RXRa partner concentration 30 nM)
How it was run: as §1

[11] = tested on: PPARg:RXRa DBDmut IVT, anti-RXR (DBD mutation: RXRa K156A/R161A, NR concentration 270 nM, RXRa partner concentration 90 nM)
How it was run: as §1

[12] = tested on: PPARg:RXRa IVT, anti-PPARg (NR concentration 270 nM, RXRa partner concentration 90 nM)
How it was run: as §1

[13] = tested on: PPARg DBDmut:RXRa IVT, anti-PPARg (DBD mutation: PPARg1 K132A/R137A, NR concentration 270 nM, RXRa partner concentration 90 nM)
How it was run: as §1

[14] = tested on: PPARg DBDmut IVT, anti-PPARg (DBD mutation: PPARg1 K132A/R137A, NR concentration 270 nM)
How it was run: as §1

[15] = tested on: PPARg homodimer (NR concentration 180 nM)
How it was run: as §1

[16] = tested on: PXR:RXRa (NR concentration 270 nM, RXRa partner concentration 90 nM)
How it was run: as §1

[17] = tested on: PXR homodimer (NR concentration 270 nM)
How it was run: as §1

[18] = tested on: RARa:RXR (NR concentration 270 nM, RXRa partner concentration 90 nM)
How it was run: as §1

[19] = tested on: RARa homodimer (NR concentration 270 nM)
How it was run: as §1

[20] = tested on: RARb:RXRa (NR concentration 270 nM, RXRa partner concentration 90 nM)
How it was run: as §1

Sequence | PBM binding z-score [1] | PBM binding z-score [2] | PBM binding z-score [3] | PBM binding z-score [4] | PBM binding z-score [5] | PBM binding z-score [6] | PBM binding z-score [7] | PBM binding z-score [8] | PBM binding z-score [9] | PBM binding z-score [10] | PBM binding z-score [11] | PBM binding z-score [12] | PBM binding z-score [13] | PBM binding z-score [14] | PBM binding z-score [15] | PBM binding z-score [16] | PBM binding z-score [17] | PBM binding z-score [18] | PBM binding z-score [19] | PBM binding z-score [20]
CCTACTGCGCCAAAAAGGTCATTGATGCCGATAA | 4.02 | 4.8 | 4.24 | 4.54 | 1.52 | 4.78 | 1.47 | 3.17 | 1.18 | 2.45 | 0.459 | 1.48 | 0.19 | 0.294 | 4.51 | 4.87 | 3.21 | 5.58 | 3.23 | 4.05
TAGACTAGGTCATTGGGCCAGTATAGTACGCATC | 3.51 | 2.61 | 0.548 | 1.56 | 0.785 | 3.89 | 5.62 | 5.24 | 2.45 | 4.58 | 5.72 | 6.51 | 1.28 | 0.786 | 1.15 | 1.2 | 0.294 | 1.65 | 0.657 | 3.45
TCTATTAGTTGAAGGGCCACCGACGAGTCCGTTT | 0.67 | 0.709 | 0.433 | 0.782 | 0.195 | 0.892 | 0.0935 | 2.33 | 3.78 | 3.03 | 2.33 | 0.338 | 0.273 | 0.346 | 1.31 | 0.576 | 0.557 | 0.817 | 1.15 | 1.07
TCTATTAGTTGATGGGCAACCGACGAGTCCGTTT | 0.353 | 0.502 | -0.0154 | 0.186 | 0.322 | -0.00429 | 0.0134 | 1.55 | 3.41 | 2.29 | 2.03 | 0.211 | 0.778 | 1.05 | 0.547 | 0.231 | 0.849 | -0.171 | 0.633 | 0.125
TATACAGGGTCAAAGGCCAGAATACGAATGTCGA | 6.57 | 5.89 | 2.16 | 4.62 | 2.29 | 5.89 | 7.8 | 7.19 | 5.21 | 7.33 | 1.98 | 4.81 | 2.92 | 2.34 | 2.02 | 3.86 | 0.553 | 5.78 | 0.841 | 4.28
TCTAGCAGGCCAGAGGGTTACTCAAGAGGTACGG | -0.419 | -0.0387 | -1.02 | -0.282 | -1.4 | 0.38 | 0.82 | 1.73 | 1.86 | 1.81 | 0.735 | -0.175 | -1.35 | -1.09 | -0.477 | -0.175 | -0.868 | -0.0112 | -0.732 | 0.213
TCTTGTAGATCAAGCTGGTTAAGAAAGCCTGAGT | -0.0681 | -0.116 | -0.611 | 0.0138 | -0.299 | 0.383 | -0.868 | 1.04 | 2.54 | 1.73 | 1.49 | 0.0134 | 0.281 | 0.0135 | -0.627 | 0.0638 | 0.0966 | -0.059 | -0.593 | -0.304
TCTTGTAGATGAACAGGAGGTTAAGAAAGATCGA | 0.551 | 0.82 | -0.0533 | 0.712 | -0.35 | 0.923 | 0.119 | 1.32 | 2.89 | 2.02 | 1.53 | 0.277 | 0.804 | 0.789 | 0.0799 | 0.598 | -0.154 | 0.883 | 0.212 | 0.279
CCGACTGGGGCATTAGGTTACCATAAGCCAGCCC | -0.253 | 0.617 | -0.377 | 0.144 | -1.38 | 1.12 | 2.09 | 2.4 | 0.389 | 1.44 | 4.18 | 4.74 | 1.31 | -0.339 | 0.243 | -0.496 | -0.542 | 0.173 | -0.742 | 0.848
CCGACTGGGCCATAAGGTTACCATAAGCCAGCCC | 0.273 | 1.84 | -0.402 | 0.636 | -0.941 | 1.4 | 1.57 | 2.48 | 0.644 | 2.05 | 1.93 | 2.16 | -0.459 | -1.39 | 0.396 | 0.04 | -0.806 | 1.15 | -0.622 | 1.06
ATCTCTAGGTAACCAAGTTCAGTAAATGCCGAAC | 0.686 | 1.04 | 1.15 | 1.1 | 0.894 | 1.29 | 0.842 | 1.1 | 0.556 | 0.989 | 3.43 | 2.97 | 1.54 | 2.29 | 1.32 | 2.05 | 1.79 | 1.07 | 0.775 | 1.2
CAAACTAGGTCATCCAGGACAGTGAATACATTGA | 4.46 | 3.23 | 1.22 | 2.51 | 0.932 | 5.12 | 8.08 | 6.82 | 4.42 | 6.36 | 8.23 | 8.47 | 4.2 | 2.88 | 2.69 | 2.23 | 1.49 | 2.85 | 1.49 | 3.84
GCCACTGGGGCAAAGCAGGTTACCATAAGGTTGG | 0.159 | 0.154 | -0.633 | -0.0213 | -0.866 | 1.67 | 2.09 | 2.57 | 0.133 | 1.47 | 5.67 | 5.29 | 0.444 | -0.613 | 0.322 | 0.224 | -0.707 | 1.06 | -0.774 | 1.01
CCACCAAGGTGAACAAGGTCGTTGATTACTATTC | 1.47 | 1.57 | 0.468 | 2.04 | -0.359 | 2.63 | 1.21 | 1.23 | -0.313 | 0.583 | 2.14 | 2.55 | 0.528 | 0.567 | 1.61 | 3.17 | 2.75 | 2.58 | 0.52 | 2.37
